The values below come from PubChem BioAssay (EPA / NIEHS).

Where “and” joins values, the source holds several entries; their conditions need not be identical. Equal values may be shown once. Calls of active or inactive are those of the source. Rule for the calls: active = hit-call score of the fitted dose curve at least 0.9, where 1 is the maximum; inactive = score below 0.9.

The term AC50 denotes the concentration at which the activity in the assay is half-maximal.

Read-out in the assay: urokinase plasminogen activator (uPA), PLAU (gene 5328)
Briefly: BSK_KF3CT_uPA: BioMAP Diversity Plus: KF3CT Assay for urokinase plasminogen activator (uPA) Biomarker Activity (AID 2283075). The conditions noted are these: primary human keratinocytes with fibroblasts; actives raise or lower the signal. The method, boiled down:
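Values derive from bidirectional fitting against DMSO controls. Keratinocyte/foreskin fibroblast co-cultures received chemical; 24 h later uPA was detected by ELISA, with SRB total-protein staining in parallel wells for overt cytotoxicity.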
On to `O=c1c2ccccc2oc2ccccc12`, for which the outcome was inactive.

On to `COCc1c(C(C)C)nc(C(C)C)c(/C=C/[C@@H](O)C[C@@H](O)CC(=O)O)c1-c1ccc(F)cc1`, for which the outcome was inactive.

Regarding `O=Nc1ccc(O)cc1`, the outcome was inactive.

As to `N#[N+]c1ccc2c(S(=O)(=O)[O-])cccc2c1O`, the result was inactive.

For the molecule `C#CC1(O)CC[C@H]2[C@@H]3CCC4=CCCC[C@@H]4[C@H]3CC[C@@]21C` (stereo partly specified), the half-maximal activity concentration (AC50) is 35.1 µM (active).

For the molecule `O=C(Cl)c1cc(C(=O)Cl)cc(C(=O)Cl)c1`, the AC50 is 30.9 µM (active).

Take `CC(C)C(=O)C(C)C`: the outcome was inactive.

For the molecule `C=CC(=O)OCC(Br)CBr` (stereo unspecified), the concentration at half-maximal activity (AC50) was 34.1 µM (active).

`CCOC(=O)c1ccccc1C(=C1C=C(Br)C(=O)C(Br)=C1)c1cc(Br)c(O)c(Br)c1`: the concentration at half-maximal activity (AC50) was 3.6 µM (active) and 3.63 µM (active).

As to `c1ccc2c(c1)ccc1ncccc12`, the result was inactive.

With `CCCCC(CC)COC(=O)c1ccccc1O` (stereo unspecified), the outcome was inactive.

Turning to `CCCCCCCCCCCCCCCC[N+](C)(C)CC`, the AC50 is 7.22 µM (active).

With `COc1ccc2nc(N)sc2c1`, the result was inactive.

As for `CC(C)(c1cc(Br)c(OCCO)c(Br)c1)c1cc(Br)c(OCCO)c(Br)c1`, the concentration at half-maximal activity (AC50) is 16.2 µM (active).

Take `CCCCC/C=C\C/C=C\CCCCCCCC(=O)OC`: the AC50 is 30.8 µM (active).

As for `Nc1ccc(N)c(Cl)c1`, the result was inactive.

Take `CC1OC1C1CCC2(C)OC2C1` (stereo unspecified): the result was inactive.

With `C=C[Si](OC(C)=O)(OC(C)=O)OC(C)=O`, the result was inactive.

As to `S=C(NC1CCCCC1)NC1CCCCC1`, the result was inactive.

Regarding `C/C=C\C/C=C/CCCCCCCCOC(C)=O`, the result was inactive.

With `CCCCC(CC)COCC1CO1` (stereo unspecified), the result was inactive.

Turning to `CCO[Si](CCCN=C=O)(OCC)OCC`, the result was inactive.

As to `CO[Si](OC)(OC)c1ccccc1`, the result was inactive.

Take `CCCCNc1ccc(NCCCC)c2c1C(=O)c1ccccc1C2=O`: the result was inactive.

Take `CCO[Si](C)(OCC)OCC`: the outcome was inactive.

Take `O=C1CCCN1CCO`: the result was inactive.

Take `CN1C(=O)N(C)C(O)C1O` (stereo unspecified): the outcome was inactive.

Consider `C=CCOc1c(Br)cc(Br)cc1Br`, for which the concentration at half-maximal activity (AC50) is 28.6 µM (active).

With `CCCCCCCCc1ccc(Nc2ccc(CCCCCCCC)cc2)cc1`, the result was inactive.

As to `O=C(c1ccc(O)cc1)c1ccc(O)cc1O`, the outcome was inactive.

Regarding `CCOc1nc(F)cc2nc(S(=O)(=O)Nc3c(Cl)cccc3C(=O)OC)nn12`, the result was inactive.

Regarding `C=CC=CC=CCCCCC`, the outcome was inactive.

For the molecule `c1ccc(-c2ccccn2)nc1`, the result was inactive.

Consider `C=CCOCC(O)CCl` (stereo unspecified), for which the outcome was inactive.

Take `c1ccc2c(c1)ccc1cc3c(ccc4ccccc43)cc12`: the result was inactive.

As for `O=C(Nc1ccccc1SSc1ccccc1NC(=O)c1ccccc1)c1ccccc1`, the outcome was inactive.
